What all share (conditions): primary human HUVEC with PBMC; actives raise or lower the signal
Read-out in assay [1]: Interleukin-1 alpha (IL1a), IL1A (gene 3552)
The assay is described as follows: BSK_LPS_IL1a: BioMAP Diversity Plus: LPS Assay for Interleukin-1 alpha (IL1a) Biomarker Activity (AID 2283080). In outline: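 ELISA read-out of IL-1 alpha from a human primary vascular co-culture (endothelium plus PBMC) under LPS, sampled 24 hours post-dosing. Activity was fitted in both directions relative to DMSO controls.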

Read-out in assay [2]: Monocyte Chemoattractant Protein-1 (MCP1), CCL2 (gene 6347)
Description: BSK_LPS_MCP1: BioMAP Diversity Plus: LPS Assay for Monocyte Chemoattractant Protein-1 (MCP1) Biomarker Activity (AID 2283081).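 As to AC50: secreted MCP-1 protein quantified by ELISA in culture supernatant.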 In outline: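 Human endothelial–PBMC co-cultures were dosed with chemical, then LPS-driven MCP-1 levels were quantified by ELISA at 24 h. Activity in either direction was fitted versus DMSO negative control.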

Assay [3] is described as follows: BSK_LPS_PGE2: BioMAP Diversity Plus: LPS Assay for Prostaglandin E2 (PGE2) Biomarker Activity (AID 2283082). In outline: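 PGE2 release measured by ELISA in an LPS-activated co-culture of human umbilical vein endothelial cells and peripheral blood mononuclear cells, read at 24 h post-dosing. DMSO served as baseline for bidirectional curve fitting.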
Read-out in assay [4]: Macrophage colony-stimulating factor (MCSF), CSF1 (gene 1435)
The assay is described as follows: BSK_LPS_MCSF: BioMAP Diversity Plus: LPS Assay for Macrophage colony-stimulating factor (MCSF) Biomarker Activity (AID 2283083). In outline: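 ELISA readout of M-CSF after 24 h compound exposure in a human endothelial/PBMC co-culture. Activity, in either direction, is fitted relative to DMSO vehicle.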

Read-out in assay [5]: Tissue Factor, F3 (gene 2152)
The assay is described as follows: BSK_LPS_TissueFactor: BioMAP Diversity Plus: LPS Assay for Tissue Factor Biomarker Activity (AID 2283084). In outline:
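ELISA signal for cell-surface Tissue Factor (CD142) was read 24 h after compound dosing of an LPS-stimulated human endothelial–PBMC primary co-culture. Gain or loss of signal was scored relative to DMSO.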

Read-out in assay [6]: Tumor necrosis factor (Homo sapiens) (UniProt P01375)
The assay is described as follows: BSK_LPS_TNFa: BioMAP Diversity Plus: LPS Assay for Tumour Necrosis Factor alpha (TNFa) Biomarker Activity (AID 2283085). The procedure, abridged: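 TNFa was quantified by ELISA in LPS-activated co-cultures of human endothelial cells and PBMC, 24 h post-dosing. Both increases and decreases versus DMSO were fitted.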

Read-out in assay [7]: Vascular cell adhesion molecule 1 (VCAM1), VCAM1 (gene 7412)
Description: BSK_LPS_VCAM1: BioMAP Diversity Plus: LPS Assay for Vascular cell adhesion molecule 1 (VCAM1) Biomarker Activity (AID 2283086). In outline:
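VCAM-1 quantified by ELISA in an LPS-activated co-culture of human endothelial cells and peripheral blood mononuclear cells, read 24 h post-treatment. Fitted in both directions versus DMSO; parallel SRB staining flags overt cytotoxicity.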

Read-out in assay [8]: CD38, CD38 (gene 952)
Description: BSK_SAg_CD38: BioMAP Diversity Plus: SAg Assay for CD38 Biomarker Activity (AID 2283087). In outline: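 CD38 quantified by ELISA (fluorescence) in a superantigen-activated endothelial cell–PBMC co-culture at 24 h post-dose. Activity fitted in both directions relative to DMSO; parallel SRB and Alamar Blue cytotoxicity read-outs.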

Read-out in assay [9]: CD40, CD40 (gene 958)
Description: BSK_SAg_CD40: BioMAP Diversity Plus: SAg Assay for CD40 Biomarker Activity (AID 2283088). The procedure, abridged: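 Compounds were dosed onto a human primary endothelial–PBMC co-culture, and after 24 h CD40 was quantified by ELISA using a fluorescence signal. Activity in either direction was fitted relative to DMSO.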

Read-out in assay [10]: CD69, CD69 (gene 969)
Description: BSK_SAg_CD69: BioMAP Diversity Plus: SAg Assay for CD69 Biomarker Activity (AID 2283089).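 As to AC50: cell surface CD69 protein quantified by ELISA with fluorescence detection.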 In outline: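 Endothelial/PBMC co-culture; chemical added; 24 h incubation; CD69 ELISA with fluorescence detection; bidirectional fit vs DMSO.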

Where “and” joins values, the source holds several entries; their conditions need not be identical. Equal values may be shown once. The source holds several records for some structures; these can differ, active in one and inactive in another. Calls of active or inactive are those of the source. The calls were made as follows: active = hit-call score of the fitted dose curve at least 0.9, where 1 is the maximum; inactive = score below 0.9.

Chain of Tumor necrosis factor (Homo sapiens) (P01375 whole entry, looked up): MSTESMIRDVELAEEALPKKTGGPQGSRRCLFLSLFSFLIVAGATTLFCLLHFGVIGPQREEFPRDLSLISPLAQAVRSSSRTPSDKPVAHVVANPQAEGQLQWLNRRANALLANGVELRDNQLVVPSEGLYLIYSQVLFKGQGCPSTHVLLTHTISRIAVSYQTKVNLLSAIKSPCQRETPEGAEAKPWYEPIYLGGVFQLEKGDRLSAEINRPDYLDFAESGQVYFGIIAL

Consider `CO/C=C(/C(=O)OC)c1ccccc1Oc1cc(Oc2ccccc2C#N)ncn1`, for which the outcome in assay [1], in [3], in [5], in assay [6] and in assay [7] was inactive. Besides, the concentration at half-maximal activity (AC50) in [2] is 27.1 µM (active) [middle of 4 runs]; in assay [3] it was 9.64 µM (active); in [4], 24.5 µM (active) [middle of 4 runs]; in [5], 35.3 µM (active); in [6] it was 15.5 µM (active); in [7] it was 11 µM (active) and 8.26 µM (active) and 19.7 µM (active). The concentration at half-maximal activity (AC50) is 20 µM (active) [middle of 4 runs] in assay [8], 20.6 µM (active) [middle of 4 runs] in assay [9] and 12.3 µM (active) [middle of 4 runs] in assay [10].
Consider `CCNc1nc(Cl)nc(NCC)n1`, for which the outcome in assay [2], in assay [3], in assay [4], in [5], in assay [7] and in [8] was inactive. Also, the result in [9] and in [10] was inactive. Also, in [6], the AC50 is 8.37 µM (active).
Regarding `CCCCOC(=O)c1ccccc1C(=O)OCCCC`, the result in assay [2], in assay [3], in assay [4], in [5], in assay [6] and in assay [7] was inactive. For the same compound, the result in [8], in [9] and in [10] was inactive. Moreover, the concentration at half-maximal activity (AC50) in assay [9] is 15.4 µM (active).
On to `COc1cnc(OC)n2nc(NS(=O)(=O)c3c(OCC(F)F)cccc3C(F)(F)F)nc12`, for which the result in assay [2], in assay [3], in assay [4], in [5], in [6] and in assay [7] was inactive. For the same compound, the result in assay [8], in assay [9] and in assay [10] was inactive.
In the case of `CC(C)(C)c1ccc(CSc2cnn(C(C)(C)C)c(=O)c2Cl)cc1`, the AC50 in assay [2] is 5.45 µM (active); in assay [4], 9.19 µM (active); in [7], 15.8 µM (active); in assay [8], 2.4 µM (active); in [9] it was 4.43 µM (active); in assay [10], 1.43 µM (active). For the same compound, the result in assay [3], in assay [5] and in [6] was inactive.
In the case of `CCOC(=O)CC(SP(=S)(OC)OC)C(=O)OCC` (configuration not stated), the result in assay [1], in assay [2], in assay [3], in [4], in assay [5] and in assay [6] was inactive. The outcome in assay [7], in assay [8], in assay [9] and in assay [10] was inactive.
`CCCCC(CC)COC(=O)c1ccccc1C(=O)OCC(CC)CCCC` (configuration not stated): the outcome in [1], in assay [2], in assay [3], in assay [5], in [7] and in assay [9] was inactive. The concentration at half-maximal activity (AC50) in assay [4] is 4.51 µM (active); in [6], 12.3 µM (active); in [8], 7.36 µM (active); in [10] it was 5.92 µM (active).
As for `CCCCNC(=O)OCC#CI`, the AC50 in assay [2] is 30.9 µM (active) and 16.6 µM (active); in [3], 36 µM (active); in assay [4] it was 20 µM (active) and 17.1 µM (active); in [5], 15.6 µM (active) and 13.7 µM (active); in assay [6], 13.2 µM (active) and 12.3 µM (active); in assay [7], 24.9 µM (active) and 27.1 µM (active). The AC50 in assay [8] is 21.4 µM (active) and 17.4 µM (active); in assay [9] it was 18.7 µM (active) and 22.5 µM (active); in assay [10], 21.9 µM (active) and 15.5 µM (active). Further, in assay [3], the result was inactive.
For the compound `CCOc1cc(Oc2ccc(C(F)(F)F)cc2Cl)ccc1[N+](=O)[O-]`, the outcome in [2], in assay [3], in assay [5], in assay [6], in assay [7] and in assay [9] was inactive. The outcome in [10] was inactive. For the same compound, the figures for the AC50 in assay [4] and in assay [8] were 5.45 µM (active) and 8.23 µM (active), respectively.
Turning to `COC(=O)c1ccccc1C(=O)OC`, the result in assay [2], in [3], in assay [4], in [5], in assay [6] and in assay [7] was inactive. Also, the result in assay [8], in [9] and in assay [10] was inactive.
As for `COc1nc(NC(C)C)nc(NC(C)C)n1`, the outcome in assay [2], in [3], in assay [4], in assay [5], in assay [7] and in assay [8] was inactive. Also, the result in [9] and in assay [10] was inactive. Also, the concentration at half-maximal activity (AC50) in assay [6] is 9.63 µM (active).
Consider `C#CCOS(=O)OC1CCCCC1Oc1ccc(C(C)(C)C)cc1` (configuration not stated), for which the AC50 was 20 µM (active) in assay [2]; 15.8 µM (active) in assay [4]; 32.6 µM (active) in [5]; 10.1 µM (active) in assay [7]; 5.43 µM (active) in [8]; 7.36 µM (active) in assay [9]. The concentration at half-maximal activity (AC50) in assay [10] was 5.11 µM (active). Besides, the outcome in assay [3] and in assay [6] was inactive.
Regarding `CC(C)C1(C)N=C(c2nc3ccccc3cc2C(=O)O)NC1=O` (configuration not stated), the outcome in assay [1], in assay [2], in assay [3], in [5], in [6] and in assay [7] was inactive. The result in [8] and in assay [10] was inactive. The concentration at half-maximal activity (AC50) is 2.62 µM (active) in [4] and 1.33 µM (active) in assay [9].

The values are drawn from PubChem BioAssay (EPA / NIEHS).
